The whole screen tested about 310,000 compounds, of which about 1,500 (0.48%) were called active.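 Rule for the calls: active = binding more than 3 SD below its plate's average and above zero; inconclusive = below that plate limit but binding exactly zero; inactive = the rest.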 The entries come from a sample that favours actives as a whole.
molecular target: Desmoglein-3 (Homo sapiens) (UniProt P32926); assay: blockers of anti-DSG3 scFv binding – biochemical, bead-based, flow cytometry, scFv-GFP, primary screen (AID 588358); details: DSG3-coupled beads, at 10 µM, hits give low values;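 note: hits lower antibody fragment binding to DSG3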
Sequence (P32926 whole entry, looked up, the tested form may be a part): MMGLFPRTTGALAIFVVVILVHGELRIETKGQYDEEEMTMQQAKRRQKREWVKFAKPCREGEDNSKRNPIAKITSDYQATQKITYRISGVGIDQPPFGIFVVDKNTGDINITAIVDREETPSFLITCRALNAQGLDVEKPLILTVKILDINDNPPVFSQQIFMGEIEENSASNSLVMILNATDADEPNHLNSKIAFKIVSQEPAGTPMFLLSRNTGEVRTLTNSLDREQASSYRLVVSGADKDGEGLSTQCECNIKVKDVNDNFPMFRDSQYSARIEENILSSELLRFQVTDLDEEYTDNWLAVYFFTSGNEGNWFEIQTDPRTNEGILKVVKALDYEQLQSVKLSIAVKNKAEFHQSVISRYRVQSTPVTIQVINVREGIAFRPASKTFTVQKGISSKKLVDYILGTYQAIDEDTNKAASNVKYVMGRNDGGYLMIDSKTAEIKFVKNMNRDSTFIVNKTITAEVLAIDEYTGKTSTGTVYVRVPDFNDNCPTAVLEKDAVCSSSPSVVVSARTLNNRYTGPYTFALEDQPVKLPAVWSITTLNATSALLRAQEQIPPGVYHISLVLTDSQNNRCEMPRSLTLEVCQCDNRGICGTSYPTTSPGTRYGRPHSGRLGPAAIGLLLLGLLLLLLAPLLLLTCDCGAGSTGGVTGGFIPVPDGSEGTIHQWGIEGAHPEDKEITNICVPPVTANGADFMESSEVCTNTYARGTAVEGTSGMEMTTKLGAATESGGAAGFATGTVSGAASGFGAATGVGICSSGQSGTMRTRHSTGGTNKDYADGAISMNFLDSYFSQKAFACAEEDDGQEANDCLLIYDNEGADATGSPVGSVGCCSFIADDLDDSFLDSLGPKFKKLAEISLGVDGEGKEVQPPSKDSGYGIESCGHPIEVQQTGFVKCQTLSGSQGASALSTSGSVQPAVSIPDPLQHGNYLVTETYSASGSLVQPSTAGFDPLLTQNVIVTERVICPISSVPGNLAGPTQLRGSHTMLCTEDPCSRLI

Binding (percent of control), inactive:
O=C(CC(CC(=O)c1ccccc1)c1ccco1)c1ccccc1 99.4%
CCN1C(=O)[C@H]2[C@@H](c3ccc(C(F)(F)F)cc3)N[C@]3(CCCN(Cc4ccc(Br)cc4)C3=O)[C@H]2C1=O 111%
CCOC(=O)c1cc2cc3ccccc3cc2oc1=O 105%
Cc1ccc(Oc2cnn(-c3ccccc3)c(=O)c2Br)cc1 117%
CCN1CCN(CCNC(=O)c2ccc3c(c2)NC(=O)/C(=C\c2cccc(Cl)c2)S3)CC1 106%
COc1ccc(OC)c(C(=O)NC2CCCc3c2cnn3-c2cc(C)cc(C)c2)c1 (configuration not stated) 96.8%
O=S(=O)(c1ccc(Cl)cc1)c1nc(-c2ccccc2F)oc1NCCN1CCOCC1 103%
C=CCOc1cccc(C2C(C(=O)c3ccc(C)o3)=C(O)C(=O)N2CCN2CCOCC2)c1 (configuration not stated) 102%
O=C(Cn1nnc(-c2ccccc2)n1)NC(=O)NC1CCCC1 102%
O=[N+]([O-])c1ccc(C(S(=O)(=O)Cc2ccccc2)S(=O)(=O)Cc2ccccc2)cc1 100%
Cc1cccc(NC(=O)Nc2ccc3c(c2)OCO3)n1 134%
CCOc1ccc(CCNC(=O)COC(=O)c2ccc(C)c(S(=O)(=O)N3CCOCC3)c2)cc1OCC 97.5%
Cc1cc2cc3n(c2nn1)N=C(Cl)CC3 104%
CCCCOC(=O)NCN1C(=O)C2C3C=CC(C3)C2C1=O (configuration not stated) 110%
Cc1ccccc1C#CC1=CC(=O)CC(C)(C)C1 97.5%
O=C(NCC(=O)N1CCCC(C(F)(F)F)C1)c1ccccc1F (configuration not stated) 98.7%
C[C@H]1Cn2cnc(C(=O)N[C@@H](Cc3c[nH]c4ccccc34)C(=O)OC(C)(C)C)c2C(=O)N1 98.2%
c1ccc(CNCc2ccc(CNCc3ccccc3)cc2)cc1 102%
Cc1cc(C)cc(NC(=O)COc2coc(CN3CCN(c4ccccc4)CC3)cc2=O)c1 104%
COc1ccc(NC(=O)CSc2nnnn2-c2cccc(OC)c2)cc1 92.2%
O=C(COC(=O)c1ccc(S(=O)(=O)N2CCCCCC2)cc1)Nc1ccccc1C(F)(F)F 109%
CCN(CC)C(=O)C1=C(C)N(Cc2ccccc2)C(=O)C(CC(=O)NC(c2ccccc2)c2ccccc2)C1 (configuration not stated) 107%

Binding (percent of control), active:
Cc1nnc(SCC(=O)Nn2cnnc2)s1 89.8%
C=CCNC(=O)c1cc(-c2ccccc2O)on1 79.7%
Cc1ccc2c(cnn2C(=O)CCC(=O)NC2CCCC2)c1 53%
CN(C)S(=O)(=O)c1cccc(-c2nn(-c3ccccc3)cc2/C=C2\SC(=S)N(CC(=O)O)C2=O)c1 34.1%
COc1cc(/C=C2\SC(=S)N(Nc3ncc(C(F)(F)F)cc3Cl)C2=O)cc(OC)c1OC 87.8%

Source: PubChem BioAssay AID588358 (NMMLSC, 2011)
